# Shown are actives, neighbours in structure and some others; about 0.8% of the full set was active somewhere.
# PGK inhibitor: T. brucei PGK inhibition; PGK/GAPDH coupled, Kinase-Glo luminescence, 60 min; hit rate 0.043% among 380,000; AID 602233; Potency, µM (doses to about 57.5 µM), for the others: at the highest dose activity change, negative = inhibition, actives largely listed as inhibitors; P07378; further: potency means the concentration at half of the fitted maximal effect; nearly all actives have a fitted effect of over 60% in size
#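 Recombinant glycosomal PGK reaction used 1,3-bisphosphoglycerate generated in-well by GAPDH (100nM final) in 100mM TEA pH 7.6, 5mM MgCl2, 0.01% Tween-20. After 60 minutes at room temperature, ATP was read by Kinase-Glo Plus luminescence end-point.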
# PI4K2A block: blocks human PI4K2A kinase activity | Q9BTU6 | purified PI4K2A, ADP-Glo luminescence, 1 h; active compounds read low | activity change, negative = inhibition, % at 76.9 µM | hit rate 0.13% among 420,000; in the data active means activity change below about -50%; inconclusive means mostly about -30% to -49%;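 further: -100% = wells without enzyme as full effect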
#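 PI4K2A activity was measured by ADP-Glo luminescence: enzyme (4 ug/mL stock) and phosphatidylinositol (1.2 mM stock) in Tris pH 7.5/MgCl2/EGTA/Triton X-100 buffer were reacted with ATP (300 microM stock) for one hour at ambient temperature.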
# FEN1 inhibitor: human FEN1 inhibition; Recombinant FEN1 flap cleavage, fluorescence, 15 min; Potency, µM (highest dose often 114 µM), without a hit: top-dose activity change, negative = inhibition, most hits filed as inhibitors; hit rate 0.35% among 390,000; further: potency means the concentration at half of the fitted maximal effect; nearly all actives have a fitted effect of over 65% in size
#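 Nuclease activity of 10 nM FEN1 was measured after 15 min of room-temperature exposure to titrated compounds, by adding 50 nM flap substrate and reading plates at 0 and 15 min.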
# APE1 inh-1: APE1 (human) endonuclease inhibition; recombinant APE1, TAMRA/BHQ-2 abasic DNA cleavage fluorescence; P27695; hit rate 0.35% among 350,000; Potency, µM (top dose mostly 65.8 µM), for inactives: at the top dose activity change, negative = inhibition, most hits filed as inhibitors;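 further: potency means the concentration at half of the fitted maximal effect; plate controls were vehicle for no effect and reference inhibitor for full effect; nearly all actives have a fitted effect of over 55% in size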
# Target sequence (P27695 whole entry, looked up): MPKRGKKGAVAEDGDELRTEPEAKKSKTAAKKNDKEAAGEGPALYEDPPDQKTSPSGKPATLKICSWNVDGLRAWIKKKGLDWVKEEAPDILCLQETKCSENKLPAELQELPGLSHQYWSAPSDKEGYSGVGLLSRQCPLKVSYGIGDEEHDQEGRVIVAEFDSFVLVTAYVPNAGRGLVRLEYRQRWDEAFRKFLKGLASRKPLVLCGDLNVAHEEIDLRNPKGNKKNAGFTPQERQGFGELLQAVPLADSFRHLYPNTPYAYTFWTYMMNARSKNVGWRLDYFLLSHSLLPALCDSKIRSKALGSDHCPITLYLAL
#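 Quantitative HTS: incision of a TAMRA/BHQ-2 double-stranded substrate bearing a tetrahydrofuran abasic site by 0.75 nM APE1 raises fluorescence. Substrate 50 nM final, added after 15 min compound preincubation at room temperature; progress as third-minus-first kinetic read difference.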
# TDP1 block: TDP1 (human) enzyme inhibition; Potency, µM (highest dose often 130 µM), for inactives: at the top dose activity change, negative = inhibition, usual class: inhibitors; recombinant TDP1, AlphaScreen DNA substrate cleavage; AID 485290; hit rate 0.28% among 350,000; further: potency means the concentration at half of the fitted maximal effect; nearly all actives have a fitted effect of over 40% in size
#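 Tdp1 1 nM final; 15 min RT w/ cpd; substrate 15 nM, 5 min; beads 10 ug/ml, 10 min; AlphaScreen read. Neg ctrl: no enzyme.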
# Tb PFK block: T. brucei PFK enzyme inhibition; O15648; AID 485367; T. brucei PFK, ADP-Glo luminescence; hit rate 0.17% among 330,000; Potency, µM (highest dose often 57.5 µM), for inactives: at the highest dose activity, negative = inhibition, actives largely listed as inhibitors;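 further: potency means the concentration at half of the fitted maximal effect; 0% = uninhibited 1x PFK enzyme wells and -100% = no-enzyme wells; nearly all actives have a fitted effect of over 60% in size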
# Target sequence (O15648 whole entry, looked up): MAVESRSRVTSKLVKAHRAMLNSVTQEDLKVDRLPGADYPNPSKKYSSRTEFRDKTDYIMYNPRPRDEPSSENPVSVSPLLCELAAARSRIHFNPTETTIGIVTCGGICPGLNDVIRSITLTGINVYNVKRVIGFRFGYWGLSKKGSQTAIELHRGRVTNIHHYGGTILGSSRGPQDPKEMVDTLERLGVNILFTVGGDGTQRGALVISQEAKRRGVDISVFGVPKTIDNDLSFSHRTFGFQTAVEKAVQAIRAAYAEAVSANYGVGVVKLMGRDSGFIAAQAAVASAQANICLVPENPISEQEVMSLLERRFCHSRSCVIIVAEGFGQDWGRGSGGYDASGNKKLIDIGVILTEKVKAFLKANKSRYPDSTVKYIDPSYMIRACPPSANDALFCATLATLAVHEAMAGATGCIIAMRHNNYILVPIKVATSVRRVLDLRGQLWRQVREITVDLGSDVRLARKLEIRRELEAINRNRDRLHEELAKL
#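 In TEA buffer at pH 8.0 with 5 mM MgCl2, enzyme (1.25 nM) converted F6P (0.5 mM) and ATP (0.1 mM) for 45 min at room temperature. ADP product was read by luciferase luminescence.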
# APE1 dye cs: counter-screen for APE1 inhibitors: DNA dye displacement | shares compounds with APE1 inh-1 | DNA fluorescent dye displacement counterscreen, fluorescence | Potency, µM (doses to about 28.5 µM), for the others: at the top dose activity change, negative = inhibition, usual class: inhibitors | hit rate 7% among 480;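 further: loss of thiazole orange fluorescence as the dye is displaced from duplex DNA; potency means the concentration at half of the fitted maximal effect; 0% = ThO with dsDNA and no compound and -100% = ThO without dsDNA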
# Endo IV inh: blocks E. coli endonuclease IV DNA cleavage. shares compounds with APE1 inh-1. E. coli Endo IV, fluorogenic AP-site DNA cleavage. Potency, µM (titrated, usually from 27.1 µM), for inactives: at the top dose activity change, negative = inhibition, hits mostly inhibitors. hit rate 4% among 560. AID 2565;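 further: potency means the concentration at half of the fitted maximal effect; plate controls were uninhibited enzyme wells for no effect and no enzyme buffer wells for full effect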
# APE1 inh-2: APE1 (human) endonuclease inhibition, confirmation | shares compounds with APE1 inh-1 | purified APE1, fluorogenic abasic-site DNA cleavage | Potency, µM (titrated, usually from 57.1 µM), for the others: at the top dose activity change, negative = inhibition, actives largely listed as inhibitors | hit rate 44% among 750; further: potency means the concentration at half of the fitted maximal effect; nearly all actives have a fitted effect of over 30% in size
# APE1 FP: APE1 (human) DNA binding inhibition, fluorescence polarization. hit rate 7% among 480. APE1 binding to TAMRA-labelled double-stranded DNA, fluorescence polarization displacement. shares compounds with APE1 inh-1. Potency, µM (series often up to 28.5 µM), inactives show at the top dose activity, negative = inhibition, actives largely listed as inhibitors; further: potency means the concentration at half of the fitted maximal effect
# Numbers without * were called inactive; i = inactive; u = inconclusive; x = not tested or not shown; ! = not confirmed by another sample; [ ] = remark or other dose. Unless noted, the call rests on the fitted dose curve; in most records, active means well fitted curve in the direction sought with a large enough effect; inconclusive means small, poorly fitted or top-dose-only effect, or another doubt; inactive means no such curve, though single readings can be large; an effect the other way counts as inactive or inconclusive. Unless noted, on the % scale 0 is the no-effect control and ±100 the full control effect.
SMILES,PGK inhibitor,PI4K2A block,FEN1 inhibitor,APE1 inh-1,TDP1 block,Tb PFK block,APE1 dye cs,Endo IV inh,APE1 inh-2,APE1 FP
CCOc1cc(N2CCOCC2)c(OCC)cc1NC(=O)COC(=O)c1cc(C)oc1C,i,-8,0%,-1%,-4%,4%,x,x,x,x
Cc1cc(N/N=C/c2ccccc2O)c2ccccc2n1,-1%,3,u,-32%,5%,1%,x,x,x,x
CC1=NN(c2ccccc2)C(=O)C1,-9%,u,u,u,8%,-2%,x,x,x,x
CC(C)(C)n1ncc2c(=O)n(Cc3ccc(-c4ccccc4C#N)cc3)cnc21,x,x,0%,12%,x,x,x,x,x,x
O=[N+]([O-])c1ccc(/C=N/N=C/c2ccc([N+](=O)[O-])o2)o1,-8%,-1,-20%,u,x,-2%,x,x,x,x
O=C(CSc1nnc(-c2cccc([S+](=O)([O-])N3CCCC3)c2)n1-c1ccccc1)Nc1cccc(F)c1,x,x,x,40%,x,x,x,x,x,x
C=C1C=C(C(F)F)n2ncc(C(=O)NCc3ccc(OC)cc3)c2N1,x,x,0%,x,x,x,x,x,x,x
COc1ccc(C2Nc3ccc(Cl)cc3C(=O)N2Cc2ccccc2)cc1COc1ccc(NC(C)=O)cc1 (configuration not stated),x,x,x,x,-14%,x,x,x,x,x
C=C1[C@@H]2CC[C@@H](C2)C1(C)C,x,x,x,-1%,x,x,x,x,x,x
O=C1NC(=O)/C(=C/c2cccn2-c2ccc(P(O)O)cc2)N1,x,x,x,38%,x,x,x,x,x,x
O=C(O)c1cccc(NC(=S)NC(NC(=O)c2cccc([N+](=O)[O-])c2)C(Cl)(Cl)Cl)c1 (configuration not stated),-29%,0,-9%,u,79µM*,3%,x,x,u,x
N#Cc1cc(NC(=O)C(=O)O)c(Cl)c(NC(=O)C(=O)O)c1,x,-2,x,x,x,x,x,x,x,x
CN(CC(=O)NC(=O)NCc1ccco1)Cc1nc2ccccc2c(=O)[nH]1,-16%,-9,-20%,20µM*,50µM*,u,u,9%,u,u
Oc1ccc2c(c1)OC(c1ccc(O)c(O)c1)C(O)C2 (configuration not stated),x,x,x,u,8%[56.1 µM],x,x,x,x,x
COc1ccc(C2N(Cc3ccccc3)C(=O)c3ccccc3N2C)cc1COc1ccc(NC(C)=O)cc1 (configuration not stated),x,x,x,x,-10%,x,x,x,x,x
Cc1cc(C=O)c(C)n1-c1cccc(C(=O)O)c1,-5%,-2,2%,22µM*,5µM*,-12%,1%,3%,16µM*,2%
CC(C)OC(=O)c1ccc(NCc2cc(O)ccc2O)cc1,-8%,13,4%,x,x,x,x,x,x,x
CCCCCn1ncc2c3sc(C)cc3n(C)c2c1=O,x,x,x,x,-8%,x,x,x,x,x
O=C(CN1CCOCC1)N/N=C/c1ccc(-c2ccc(C(=O)O)cc2)o1,-8%,0,10%,u,32µM*,4%,x,x,x,x
CCCOc1ccccc1-c1nc2n[nH]nc2c(=O)[nH]1,i,-1,-7%,-5%,-11%[56.1 µM],x,-7%[57.1 µM],8%[57.1 µM],1%,22%[57.1 µM]
COc1cc(-c2ccc(N=Nc3ccc4c(S(=O)(=O)O)cc(S(=O)(=O)O)c(N)c4c3O)c(OC)c2)ccc1N=Nc1ccc2c(S(=O)(=O)O)cc(S(=O)(=O)O)c(N)c2c1O,x,x,x,1.4µM*,u,x,x,6.3µM*!,1µM*,x
COc1ccc(Cn2c(/C=C/c3ccccc3)nc3ccccc32)cc1,u,-2,-14%,-2%,x,-6%,x,x,x,x
Cc1ccc(C(=O)O)cc1-c1ccc(/C=C2/NC(=O)N(c3ccccc3)C2=O)o1,u,-5,u,11µM*,1.6µM*,-10%,-9%,32%,u,-8%
COC(=O)/C=C\C(=O)OC,x,-1,x,x,x,x,x,x,x,x
Nc1ccc2c(c1)CN1C(=O)c3ccccc3C1=N2,x,i,x,x,x,x,x,x,x,x
SMILES,PGK inhibitor,PI4K2A block,FEN1 inhibitor,APE1 inh-1,TDP1 block,Tb PFK block,APE1 dye cs,Endo IV inh,APE1 inh-2,APE1 FP
Cc1cc2nc(-c3ccc(SCc4ccc(C(=O)O)cc4)nc3)[nH]c2cc1C,-10%,0,u,4%,22µM*,10%,x,x,40µM*,x
CC1CC(=O)N(CCc2ccccc2)C(=O)C1,10%,3,11%,x,x,x,x,x,x,x
CC(NC(CCc1ccccc1)C(=O)O)C(=O)N1C(=O)N(C)CC1C(=O)O (configuration not stated),x,-8,x,x,x,x,x,x,x,x
O=S(=O)(O)c1ccc2c(c1)-c1nc-2nc2[nH]c(nc3nc(nc4[nH]c(n1)c1ccc(S(=O)(=O)O)cc41)-c1ccc(S(=O)(=O)O)cc1-3)c1ccc(S(=O)(=O)O)cc21,x,x,x,0.32µM*,0.1µM*,x,0.56µM*,-93%[57.1 µM],0.05µM*,0.14µM*
Cc1ccc(C(=O)O)cc1-c1ccc(/C=C2\SC(=O)N(CC(=O)Nc3ccccc3)C2=O)o1,-16%,0,50µM*,u,40µM*,0%,x,x,40µM*,x
c1cncc(-c2nc(-c3ccco3)cs2)c1,2%,-11,-13%,25µM*,-14%,-10%,-10%,0%,-10%[24.4 µM],u
CCS(=O)(=O)C1=NN2C(=N)/C(=C\c3ccc(OC(=O)c4ccco4)c(Br)c3)C(=O)N=C2S1,x,x,x,-22%,-3%,0%,x,x,x,x
CC1(O)C(=O)C=C2C=C(c3ccsc3)OC=C2C1=O (configuration not stated),x,x,x,1%,-1%,x,x,x,x,x
Nc1cccc(S(=O)(=O)N2CCN(S(=O)(=O)c3c(F)cccc3F)CC2)c1,x,x,x,x,1%,x,x,x,x,x
COc1ccc2cccc(CCNC(C)=O)c2c1,x,-4,x,x,x,x,x,x,x,x
COc1c(O)cc2c(=O)oc3c(OC)c(O)cc4c(=O)oc1c2c34,x,x,x,1.3µM*,x,x,6.3µM*,108%,0.45µM*,17%
